Results taken from ChEMBL document CHEMBL3988442, “University of Dundee, Small-Polar-MMV Screening Library” (2021).

Columns and labels:
[1] = molecular target: T1, Aspartate--tRNA(Asp/Asn) ligase (Mycobacterium tuberculosis (strain ATCC 25618 / H37Rv)) (UniProt P9WFW3); test: Assay for Asp RNA synthetase-1 from Mycobacterium tuberculosis; type: functional; design: scale not given: direction of the effect not stated beside the values; conditions: 30 µM; also: in the data most compounds retested in dose-response had high values
T1 sequence (whole entry): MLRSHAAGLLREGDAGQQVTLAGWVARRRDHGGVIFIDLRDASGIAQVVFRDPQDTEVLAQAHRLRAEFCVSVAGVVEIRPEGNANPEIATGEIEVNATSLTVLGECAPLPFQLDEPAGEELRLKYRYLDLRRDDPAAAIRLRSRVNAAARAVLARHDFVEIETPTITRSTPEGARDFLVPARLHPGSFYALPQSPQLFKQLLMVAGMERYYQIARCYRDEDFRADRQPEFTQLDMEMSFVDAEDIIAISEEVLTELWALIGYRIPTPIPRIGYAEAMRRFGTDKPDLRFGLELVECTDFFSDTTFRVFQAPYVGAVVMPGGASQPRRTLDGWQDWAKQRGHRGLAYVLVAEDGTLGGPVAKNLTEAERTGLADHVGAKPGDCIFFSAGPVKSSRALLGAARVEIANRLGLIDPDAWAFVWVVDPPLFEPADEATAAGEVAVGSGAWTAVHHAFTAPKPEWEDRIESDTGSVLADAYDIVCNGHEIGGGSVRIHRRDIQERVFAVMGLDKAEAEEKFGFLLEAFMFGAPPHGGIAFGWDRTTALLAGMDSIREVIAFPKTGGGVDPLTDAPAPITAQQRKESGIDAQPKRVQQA

[2] = molecular target: Shiga toxin 2 (Escherichia coli O157:H7) (UniProt P09385+P09386); test: E. coli 0.157:H7 Shiga Toxin SOP - stx2 screening assay; type: functional; design: scale not given: direction of the effect not stated beside the values; conditions: 30 µM

| SMILES | Percent Effect [1] [%] | Percent Effect [2] [%] |
| --- | --- | --- |
| CC(Cn1ccnc1)NC(=O)NCCc1ccccn1 (stereo unspecified) | -8.15 | -8.89 |
| CN(Cc1nnc2n1CCC2)C(=O)NCCc1ccc2c(c1)OCO2 | 10.3 | 19.1 |
| CCn1ccnc1CN1CCCN(C(=O)Cn2nc(C)cc2C)CC1 | 3.14 | 8.68 |
| CNC(=O)C1CCN(C(=O)c2cccn2Cc2cccs2)CC1 | 0.91 | 11.1 |
| CC(O)CC(C)(C)CNC(=O)NCc1cccc(-n2ccnc2)c1 (stereo unspecified) | 1.43 | -7.32 |
| COc1ccc(CN2CCOC3(CCCN(c4nnc(C)o4)C3)C2)cc1 (stereo unspecified) | -5.88 | 7.44 |
| CCNC(=O)N1CCCCC1CCO (stereo unspecified) | -3.54 | -15.4 |
| N#Cc1ccnc(N2CCN(C(=O)NC3CCS(=O)(=O)C3)CC2)c1 (stereo unspecified) | -2.74 | 8.29 |
| Cc1ccccc1CNC(=O)Cc1c(C)nc2cc(=O)[nH]n2c1C | -0.856 | 17.8 |
| O=C(Cc1ccccc1)N1CCC2(CC(=O)N(c3ccsc3)C2)C1 (stereo unspecified) | -3.62 | -10.4 |
| O=C(CCc1cccnc1)N(Cc1ccsc1)CC1CCCO1 (stereo unspecified) | -1.24 | -0.116 |
| CC(C)Nc1ccc2nc(C3CCN(C(C)C)CC3)nn2c1 | -0.549 | -8.89 |
| COc1ccc(NC(=O)NC(C)(C)c2noc(C)n2)cc1 | -6.73 | -8.05 |
| O=C(c1ccsc1)N1CCOC2(CCN(Cc3cccnc3)CC2)C1 | 0.932 | -9.41 |
| NCC(c1ccccc1)N1CCc2sccc2C1 (stereo unspecified) | -4.25 | -7.32 |
| O=C1NC(c2ccccc2)=N[C@@]12CC[C@@H]1CN(CC3CCOCC3)C[C@@H]12 | 1.31 | -0.652 |
| Cn1cc(CN2CCn3c(CNC(=O)c4cccn4C)cnc3C2)cn1 | 12.8 | -22.6 |
| CCc1ccc(O)c(C(=O)NC2CCN(Cc3ccncc3)CC2)c1 | -4.26 | -67.7 |
| CC(=O)N1CCN(CC2CCOc3ccccc3C2)CC1 (stereo unspecified) | 1.75 | -26.3 |
| Cc1ccc(CN2CCc3ncnc(-c4cccnc4)c3CC2)o1 | 4.98 | 9.48 |
| Cc1ccn(-c2ccccc2NCc2ncc[nH]2)n1 | -0.604 | -13.8 |
| COc1cc(N2C[C@@H]3COC[C@]3(COc3ccc(C#N)cn3)C2)ncn1 | -1.45 | 11.9 |
| Cn1cnc2c1CCN(CCS(=O)(=O)c1ccccc1)C2 | -1.69 | 0.397 |
